These results are taken from PubChem BioAssay.

In one assay the target is Fibroblast growth factor 10 (Homo sapiens) (UniProt O15520). Description: compounds binding fibroblast growth factor 10 – biochemical, small-molecule microarray, 635 nm fluorescence, primary screen (AID 1102). The conditions noted are these: FGF10 binding, fluorescence 635 nm, higher = more signal.
Sequence of Fibroblast growth factor 10 (Homo sapiens) (O15520 whole entry, looked up): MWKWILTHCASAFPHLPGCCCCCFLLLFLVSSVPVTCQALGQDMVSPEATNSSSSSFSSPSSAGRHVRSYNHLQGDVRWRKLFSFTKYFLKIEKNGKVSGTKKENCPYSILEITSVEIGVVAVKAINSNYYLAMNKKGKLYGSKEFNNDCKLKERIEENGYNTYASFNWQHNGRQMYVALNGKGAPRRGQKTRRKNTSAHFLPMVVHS
`C[C@H]1NC(=O)[C@H](Cc2ccccc2)NC(=O)[C@@]23C(=O)N[C@@H](Cc4ccccc4)C2[C@H](C)[C@@]2(C)O[C@H]2C3/C=C/C/C=C\CNC1=O` (some centres undefined): the composite z-score was -0.354.

In the case of `COC(=O)C(CC#Cc1ccc2c(c1)[C@]1(C(=O)N2)[C@H](C(=O)NC[C@H](O)c2ccccc2)[C@H]2C(=O)O[C@H](c3ccccc3)[C@H](c3ccccc3)N2[C@@H]1c1ccc(OCCO)cc1)C(=O)OC`, the composite z-score worked out at 1.3.

Compound `COC(=O)[C@]1(Cc2ccccc2N=[N+]=[N-])N=C(c2ccc(OCCCO)cc2)O[C@@H]1c1ccccc1N=[N+]=[N-]` registered a composite z-score of 0.0833.

`COCCOC(=O)N1C(=O)[C@@]2(c3cc(C#CCCO)ccc31)[C@H](C(=O)NC[C@H](O)c1ccccc1)[C@H]1C(=O)O[C@H](c3ccccc3)[C@H](c3ccccc3)N1[C@@H]2c1ccc(O)cc1` had a composite z-score of 0.518.

On to `C=CCC(OC(C)=O)[C@@H]1[C@@H](N(Cc2cccc3ccccc23)C(=O)c2cccc3ccccc23)c2cc(OCCCO)ccc2N1C(=O)c1ccc2ccccc2n1` (some centres undefined), for which the composite z-score worked out at 0.635.

The compound `O=C1C2C=CC(C(O)c3ccc(B(O)O)cc3)N(Nc3ccccc3)C2C(=O)N1c1ccccc1` (centres undefined) gave a composite z-score of -0.322.

With `C=C[C@H](COC(C)=O)N(Cc1ccc(OC(C)=O)c(OC)c1)S(=O)(=O)c1ccc(Br)cc1`, the composite z-score was found to be 0.934.

The compound `CC(C)Cc1ccc(CN2CC[C@@H](NS(=O)(=O)c3ccccc3)C2)cc1` had a composite z-score of -0.0725.

`O=C1OCC=C[C@H]2OC34C=CCN(c5ccc6ccccc6c5)C(=O)[C@H]3N(CCCO)C(=O)[C@@H]4[C@@H]12` (some centres undefined) gave a composite z-score of -0.709.

With `[N-]=[N+]=NCc1ccccc1C[C@]1(C(=O)O)N=C(c2ccc(OCCCO)cc2)O[C@H]1c1ccccc1CN=[N+]=[N-]`, the composite z-score is 0.126.

In turn, `COCCOC(=O)N1C(=O)[C@@]2(c3cc(C#CCC(C(=O)OC)C(=O)OC)ccc31)[C@H](c1ccccc1OCCO)N1[C@H](c3ccccc3)[C@H](c3ccccc3)OC(=O)[C@H]1[C@@H]2C(N)=O` registered a composite z-score of 1.22.

With `COCC1=C2[C@@H](CCc3ccccc3)OB(O)C[C@@H]2[C@@H]2C(=O)N(Cc3ccccc3)C(=O)[C@@H]2C1`, the composite z-score was 0.628.

In the case of `CC(C)NC(=O)[C@@H]1c2ccccc2C(=O)N(Cc2ccccc2Cl)[C@H]1c1ccc(CO)cc1`, the composite z-score was -0.584.

Consider `COc1cc2c(cc1OC)CN(C(=O)[C@@H]1[C@H]3C(=O)O[C@H](c4ccccc4)[C@H](c4ccccc4)N3[C@H](c3ccccc3OCCO)[C@@]13C(=O)Nc1ccc(C#CCNC(N)=O)cc13)CC2`, for which the composite z-score is 0.518.

Another assay deals with glycogen synthase kinase-3 (GSK3A per assay name; protocol says GSK3B). Description: compounds binding glycogen synthase kinase-3 – biochemical, small-molecule microarray, 635 nm fluorescence, GSK3A, primary screen (AID 1103). Also: the record names both GSK3A and GSK3B. The conditions noted are these: fluorescence 635 nm, higher = more signal.
As for `Cc1ccccc1C(O)C1C=CC2C(=O)N(C)C(=O)C2N1Nc1ccccc1` (centres undefined), the composite z-score stood at 0.63.

Compound `COc1cc(CO)ccc1OC(C)=O` gave a composite z-score of 0.536.

In the case of `CC(=CC1CCCCC1)[C@@H](NC(=O)c1ccc(C(F)(F)F)cc1)c1ccc(-c2ccccc2)cc1`, the composite z-score was -0.988.

For `COc1ccc([Si](C)(C)[C@H]2[C@H](CCn3cc([C@H](O)c4ccccc4)nn3)O[C@@]3(C(=O)N(Cc4cccc(N5CCC5=O)c4)c4ccccc43)[C@@H]2C)cc1`, the composite z-score was -0.113.

Turning to `CCCC[C@H]1OB(O)C[C@H]2C1=C(C)C[C@H]1C(=O)N(Cc3ccccc3)C(=O)[C@H]12`, the composite z-score is 0.507.

On to `CC(C)NC(=O)[C@@H]1c2ccccc2C(=O)N(Cc2ccccc2)[C@H]1c1ccc(CO)cc1`, for which the composite z-score was 0.263.

Turning to `[N-]=[N+]=NCc1ccccc1C[C@]1(C(=O)NCC(O)CO)N=C(c2ccc(OCCCO)cc2)O[C@H]1c1ccccc1N=[N+]=[N-]` (some centres undefined), the composite z-score worked out at 0.091.

`C=CCC(OC(C)=O)[C@@H]1[C@@H](N(Cc2ccc(-c3ccccc3)cc2)C(=O)Cc2ccc(F)cc2)c2cc(OCCCO)ccc2N1C(=O)c1ccc2ccccc2n1` (some centres undefined) displayed a composite z-score of -0.226.

`CO[C@H]1O[C@H](CO)[C@@H](OC(=O)Nc2ccc(Oc3ccccc3)cc2)[C@H](OC(=O)Nc2ccccc2)[C@H]1OC(=O)Nc1ccccc1` displayed a composite z-score of 1.33.

With `CC(C)C(O)C1C=CC2C(=O)N(c3ccccc3)C(=O)C2N1Nc1ccc(C#N)cc1` (centres undefined), the composite z-score was 0.681.

For the compound `CC(C)c1ccc(NN2C(C(O)c3c(F)cccc3Cl)C=CC3C(=O)N(c4ccccc4)C(=O)C32)cc1` (centres undefined), the composite z-score amounted to 0.852.

In turn, `O=C(NCc1ccccc1)[C@]1(CCS(=O)(=O)c2ccccc2)N=C(c2ccc(OCCCO)cc2)O[C@@H]1c1ccccc1` came in with a composite z-score of 1.32.

Take `COc1ccc([Si](C)(C)[C@H]2[C@H](CCn3cc(CCO)nn3)O[C@@]3(C(=O)N(Cc4ccc(N5CCOC5=O)cc4)c4ccccc43)[C@@H]2C)cc1`: the composite z-score came out at 0.625.

For the compound `COCCOC(=O)N1C(=O)[C@@]2(c3cc(C#CC4=CCCCC4)ccc31)[C@H](C(=O)N1CCc3cc(OC)c(OC)cc3C1)[C@H]1C(=O)O[C@H](c3ccccc3)[C@H](c3ccccc3)N1[C@@H]2c1ccccc1OCCO`, the composite z-score came to 1.2.

On to `Cc1ccccc1C(O)C1C=CC2C(=O)N(C)C(=O)C2N1N1CCCCC1` (centres undefined), for which the composite z-score came to 1.04.

Regarding `CCCCC(O)C1C=CC2C(=O)N(C3CCCCC3)C(=O)C2N1Nc1ccc(OC)cc1` (centres undefined), the composite z-score was found to be 1.28.

Turning to `O=C(CCN1CCOCC1)c1cccc(O)c1`, the composite z-score was determined as 1.22.

With `C=C(COC)C(=O)CC[C@@H](OC(=O)c1cccnc1)c1ccc(CO)o1`, the composite z-score worked out at 0.457.

Take `O=C1c2ccccc2[C@@]2(Cc3ccccc3N(Cc3ccccc3)C2=O)[C@H](c2ccc(CO)cc2)N1C1CCCCC1`: the composite z-score was 0.152.

With `Cc1ccc(S[C@]2(C(=O)NC3CC3)CC(=O)N(C3CCCCC3)[C@@H]2c2ccc(CO)cc2I)cc1`, the composite z-score was found to be 0.52.

In turn, `CCOC(=O)C[C@H]1[C@H](OC(=O)c2ccccc2-c2ccccc2)[C@@H](NC(=O)c2ccc3ccccc3c2)c2cc(OCCCO)ccc2N1C(=O)c1ccc2ccccc2n1` registered a composite z-score of 0.119.

Compound `C[C@H]1NC(=O)[C@H](Cc2ccccc2)NC(=O)[C@@]23C(=O)N[C@@H](Cc4ccccc4)C2[C@H](C)[C@@]2(C)O[C@H]2C3/C=C/C/C=C\CNC1=O` (some centres undefined) registered a composite z-score of -1.16.

As to `COC(=O)C(CC#Cc1ccc2c(c1)[C@]1(C(=O)N2)[C@H](C(=O)NC[C@H](O)c2ccccc2)[C@H]2C(=O)O[C@H](c3ccccc3)[C@H](c3ccccc3)N2[C@@H]1c1ccc(OCCO)cc1)C(=O)OC`, the composite z-score amounted to 1.3.

Compound `COC(=O)[C@]1(Cc2ccccc2N=[N+]=[N-])N=C(c2ccc(OCCCO)cc2)O[C@@H]1c1ccccc1N=[N+]=[N-]` displayed a composite z-score of -0.383.

Compound `COCCOC(=O)N1C(=O)[C@@]2(c3cc(C#CCCO)ccc31)[C@H](C(=O)NC[C@H](O)c1ccccc1)[C@H]1C(=O)O[C@H](c3ccccc3)[C@H](c3ccccc3)N1[C@@H]2c1ccc(O)cc1` came in with a composite z-score of -0.417.

The compound `C=CCC(OC(C)=O)[C@@H]1[C@@H](N(Cc2cccc3ccccc23)C(=O)c2cccc3ccccc23)c2cc(OCCCO)ccc2N1C(=O)c1ccc2ccccc2n1` (some centres undefined) displayed a composite z-score of 0.0702.

On to `O=C1C2C=CC(C(O)c3ccc(B(O)O)cc3)N(Nc3ccccc3)C2C(=O)N1c1ccccc1` (centres undefined), for which the composite z-score was -1.15.

As to `C=C[C@H](COC(C)=O)N(Cc1ccc(OC(C)=O)c(OC)c1)S(=O)(=O)c1ccc(Br)cc1`, the composite z-score came out at 1.06.

As for `CC(C)Cc1ccc(CN2CC[C@@H](NS(=O)(=O)c3ccccc3)C2)cc1`, the composite z-score is -0.375.

`O=C1OCC=C[C@H]2OC34C=CCN(c5ccc6ccccc6c5)C(=O)[C@H]3N(CCCO)C(=O)[C@@H]4[C@@H]12` (some centres undefined) yielded a composite z-score of -1.34.

For the compound `[N-]=[N+]=NCc1ccccc1C[C@]1(C(=O)O)N=C(c2ccc(OCCCO)cc2)O[C@H]1c1ccccc1CN=[N+]=[N-]`, the composite z-score came to 0.421.

In turn, `COCCOC(=O)N1C(=O)[C@@]2(c3cc(C#CCC(C(=O)OC)C(=O)OC)ccc31)[C@H](c1ccccc1OCCO)N1[C@H](c3ccccc3)[C@H](c3ccccc3)OC(=O)[C@H]1[C@@H]2C(N)=O` gave a composite z-score of 1.31.

`COCC1=C2[C@@H](CCc3ccccc3)OB(O)C[C@@H]2[C@@H]2C(=O)N(Cc3ccccc3)C(=O)[C@@H]2C1` yielded a composite z-score of 0.197.

Turning to `CC(C)NC(=O)[C@@H]1c2ccccc2C(=O)N(Cc2ccccc2Cl)[C@H]1c1ccc(CO)cc1`, the composite z-score was found to be 0.0016.

For `COc1cc2c(cc1OC)CN(C(=O)[C@@H]1[C@H]3C(=O)O[C@H](c4ccccc4)[C@H](c4ccccc4)N3[C@H](c3ccccc3OCCO)[C@@]13C(=O)Nc1ccc(C#CCNC(N)=O)cc13)CC2`, the composite z-score was found to be 1.08.
